In the supplement of paper PMC3342239:
Where a name gives a salt, the structure may show the parent alone.

system: Saccharomyces cerevisiae; test: fraction of cells in G1 phase (DNA content, flow cytometry); higher = more cells with unreplicated DNA (G1 delay); conditions: temperature: 30 C; YPD; JTY2953 pdr5 snq2 (sensitized); drug added to: cultures diluted from stationary phase; 6-7 h
Method in brief: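 Library drugs were added to S. cerevisiae in YPD at 30°C, with fixation after 6–7 h for sensitized JTY2953 diluted 1∶200 from overnight and given a final 20 µg/ml, 6 h for dividing JTY2953, and 4.33 h for BY4741. Ethanol-fixed cells stained with SYTOX Green were read by flow cytometry, 10,000 events each. The G1 fraction is the ratio of the Dean-Jett-Fox G1 peak area to the G1 plus G2/M areas.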

Compound | fraction of cells in G1 phase
N=c1nc(N2CCCCC2)cc(N)n1O [Minoxidil] (95.5782 µM) | 0.522
Nc1nc(Cl)nc2c1ncn2[C@@H]1O[C@H](CO)[C@@H](O)[C@@H]1F [Clofarabine] (65.8583 µM) | 0.465
COc1ccccc1Oc1c(NS(=O)(=O)c2ccc(C(C)(C)C)cc2)nc(-c2ncccn2)nc1OCCO [Bosentan] (36.2564 µM) | 0.497
CCCc1nn(C)c2c(=O)[nH]c(-c3cc(S(=O)(=O)N4CCN(C)CC4)ccc3OCC)nc12 [Sildenafil] (42.142 µM) | 0.503
NS(=O)(=O)c1cc(C(=O)O)c(NCc2ccco2)cc1Cl [Furosemide] (60.4688 µM) | 0.459
COCc1c(C(C)C)nc(C(C)C)c(/C=C/[C@@H](O)C[C@@H](O)CC(=O)O)c1-c1ccc(F)cc1 [Cerivastatin] (43.5196 µM) | 0.448
Clc1ccccc1CN1CCc2sccc2C1 [Ticlopidine HCl] (75.8175 µM) | 0.505
N=c1ccn2c(n1)O[C@H]1[C@H](O)[C@@H](CO)O[C@H]12 [Cyclocytidine HCl] (88.8077 µM) | 0.484
O=C(O)COC(=O)Cc1ccccc1Nc1c(Cl)cccc1Cl [Aceclofenac] (56.4665 µM) | 0.489
CC(=O)O[C@]1(C(C)=O)CC[C@H]2[C@@H]3C=C(Cl)C4=CC(=O)[C@@H]5C[C@@H]5[C@]4(C)[C@H]3CC[C@@]21C [Cyproterone acetate] (47.9675 µM) | 0.597
C[C@](N)(Cc1ccc(O)c(O)c1)C(=O)O [Methyldopa] (94.6883 µM) | 0.412
CC(C(=O)O)c1cccc(C(=O)c2ccccc2)c1 (configuration not stated) [Ketoprofen+D153] (78.6509 µM) | 0.495
COC(=O)Nc1nc2cc(Sc3ccccc3)ccc2[nH]1 [Fenbendazole] (66.8106 µM) | 0.421
CN1CCC(=C2c3ccccc3C=Cc3ccccc32)CC1 [Cyproheptadine] (69.5874 µM) | 0.426
NS(=O)(=O)Cc1noc2ccccc12 [Zonisamide] (94.238 µM) | 0.51
CC1(C)[C@H](C(=O)O)N2C(=O)C[C@H]2S1(=O)=O [Sulbactam] (85.7469 µM) | 0.477
CN1CCN2c3ccccc3Cc3ccccc3C2C1 (configuration not stated) [Mianserin hcl] (75.6505 µM) | 0.471
CC(C)NCC(O)COc1cccc2[nH]ccc12 (configuration not stated) [Pindolol] (80.5387 µM) | 0.515
CC1=C(/C=C/C(C)=C/C=C/C(C)=C/C=C/C=C(C)/C=C/C=C(C)/C=C/C2=C(C)C(=O)CCC2(C)C)C(C)(C)CCC1=O [Canthaxanthin] (35.4071 µM) | 0.527
CC1COc2c(N3CCN(C)CC3)c(F)cc3c(=O)c(C(=O)O)cn1c23 (configuration not stated) [Ofloxacin] (55.344 µM) | 0.505
CC(=O)OCC(=O)NCCCOc1cccc(CN2CCCCC2)c1 [Roxatidine acetate HCl] (57.3977 µM) | 0.461
COc1ccc2[nH]c([S@@+]([O-])Cc3ncc(C)c(OC)c3C)nc2c1 [Esomeprazole potassium] (57.9 µM) | 0.522
NNC(=O)c1ccncc1 [Isoniazid] (145.834 µM) | 0.518
O=c1[nH]c(=O)n(C2CCCO2)cc1F (configuration not stated) [Ftorafur] (99.9146 µM) | 0.512
COc1ccccc1OCCNCC(O)COc1cccc2[nH]c3ccccc3c12 (configuration not stated) [Carvedilol] (49.2022 µM) | 0.525
O=C1CC2(CCCC2)CC(=O)N1CCCCN1CCN(c2ncccn2)CC1 [Buspirone HCl] (51.8789 µM) | 0.499
CC[C@H]1OC(=O)[C@H](C)[C@@H](O[C@H]2C[C@@](C)(OC)[C@@H](O)[C@H](C)O2)[C@H](C)[C@@H](O[C@@H]2O[C@H](C)C[C@H](N(C)C)[C@H]2O)[C@](C)(O)C[C@@H](C)/C(=N\OCOCCOC)[C@H](C)[C@@H](O)[C@]1(C)O [Roxithromycin] (23.8929 µM) | 0.472
